Experiment [1] is described as follows: inhibitors of TNFa-induced NFkB p65 translocation, primary screen, imaging, HUVEC, MLSMR starter and 10KST1 sets (AID 438;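 active means inhibition above 20% together with a positive visual image hit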;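 further: compound added about 3h40 before a 20 min TNFalpha stimulation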;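 on inhibition: signal is the nuclear over cytoplasmic p65 intensity ratio per well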). The conditions noted are these: HUVEC TNFa-induced p65 nuclear translocation; cell count: measured here: nuclei count (cytotoxicity indicator), at 2.08 µM; inhibition: at 2 µM, stronger effect = higher value, 0% TNFa-plus-vehicle, 100% no-TNFa wells.

Experiment [2] is described as follows: reduction of polyQ htt aggregates in cells – imaging, exon1htt(103Q)mCFP cells, high-content imaging, primary screen (AID 483;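 active means visual image review flags a hit and inhibition of aggregation exceeds 20%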;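 further: compound exposure lasted 3 days before fixation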;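 on nuclei count: percent of the per-plate median nuclei count of sample wells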). The conditions noted are these: exon1htt(103Q)mCFP cell line, aggregate imaging, at 2 µM; inhibition of aggregation: stronger effect = higher value; nuclei count: measured here: cell count, toxicity.
Experiment [3] is described as follows: endothelial E-selectin expression blockers – imaging, HUVEC, immunofluorescence, MLSMR starter and 10KST1 sets, primary screen (AID 487;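 active means visually confirmed hit in the image check and inhibition above 20%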;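 on inhibition: signal is fraction of cell area covered by stained E-selectin grains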;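 on nuclei count: 100% = median nuclei count of all wells on the same plate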). The note with it: HUVEC TNFalpha-induced E-selectin immunofluorescence imaging, at 2 µM; inhibition: stronger effect = higher value; nuclei count: measured here: cell number, toxicity.
Experiment [4] addresses Voltage-gated potassium channel subunit beta-2 (Rattus norvegicus) (UniProt P62483). Kind of experiment: inhibitors of rat Kvbeta2 reductase activity – biochemical, NADPH fluorescence, primary screen (AID 622;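 active means fluorescence slope higher than the sample average by over 3 SD, cut at about -0.22 in these data, passing the limit was not always enough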;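 further: slope of raw intensity against log time taken from 70 to 1610 s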). The conditions noted are these: recombinant KvBeta, 4-cyanobenzaldehyde reduction, at 10 µM, stronger effect = higher value.
The target is the same in experiment [5]. Description: enhancers of rat Kvbeta2 NADPH turnover – biochemical, NADPH fluorescence, primary screen (AID 623;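 active means NADPH fluorescence slope more negative than the mean of all samples by about 3 SD, 99.7% confidence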;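 further: fluorescence intensity change per second fitted from 20 to 320 s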). The note with it: Recombinant KvBeta, NADPH fluorescence decrease slope, 10 min; at 10 µM; stronger effect = lower value.
Experiment [6] addresses Alpha-2C adrenergic receptor (Homo sapiens) (UniProt P18825). Description: compounds altering alpha2C-coupled GIRK flux – cell-based, HEK293 alpha2C/GIRK1/2, thallium flux, primary screen (AID 624).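 Further: slope of fluorescence ratio to pre-addition baseline per second over 15 to 24 s.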 The note with it: thallium flux BTC fluorescence, at 10 µM, actives lie on both sides.
Experiment [7] is described as follows: blockers of RIG-like receptor reporter activation – cell-based, Sendai virus stimulus, luciferase, 10K MLSCN set, TLR/RLR signaling modifier project, primary screen (AID 602276;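 active means inhibition at or above 50% at 10 µM; inactive means inhibition below 50%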;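 further: firefly luciferase from ISG56 promoter only with Renilla not read in this screen; 0% = Sendai virus plus DMSO and 100% = medium plus DMSO without virus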). The conditions noted are these: HEK293 RL24 IRF3 luciferase reporter, at 10 µM, stronger effect = higher value. Background: In a reporter assay the amount or activity of a reporter protein is the signal.

Experiment [8] can be described thus: TLR3 IRF3 reporter activation blockers – cell-based, poly I:C stimulus, luciferase, 10K MLSCN set, primary screen (AID 602277;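 active means inhibition of the reporter signal at or above 50%; inactive means inhibition below 50%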). The conditions noted are these: HEK293-TLR3 RL24 IRF3 luciferase reporter, at 10 µM, stronger effect = higher value.

Calls of active or inactive are those of the source.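 How the source made its calls, unless noted: active means fluorescence slope after compound addition differing from the mean of all screened samples at 99.7% confidence, in either direction; inactive means the rest.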

A word on the inhibition: it is the relative decrease from the control value, in per cent.

Chain of Voltage-gated potassium channel subunit beta-2 (Rattus norvegicus) (P62483 whole entry, looked up): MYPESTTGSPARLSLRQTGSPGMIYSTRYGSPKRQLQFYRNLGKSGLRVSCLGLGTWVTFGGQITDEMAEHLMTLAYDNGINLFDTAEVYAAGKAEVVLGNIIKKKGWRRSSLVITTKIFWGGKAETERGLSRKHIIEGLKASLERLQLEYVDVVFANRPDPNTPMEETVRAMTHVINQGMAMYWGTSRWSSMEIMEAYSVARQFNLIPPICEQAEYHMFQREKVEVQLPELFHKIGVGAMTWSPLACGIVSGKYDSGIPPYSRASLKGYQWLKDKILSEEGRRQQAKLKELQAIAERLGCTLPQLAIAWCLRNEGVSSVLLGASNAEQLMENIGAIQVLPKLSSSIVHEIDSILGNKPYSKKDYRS
Chain of Alpha-2C adrenergic receptor (Homo sapiens) (P18825 whole entry, looked up): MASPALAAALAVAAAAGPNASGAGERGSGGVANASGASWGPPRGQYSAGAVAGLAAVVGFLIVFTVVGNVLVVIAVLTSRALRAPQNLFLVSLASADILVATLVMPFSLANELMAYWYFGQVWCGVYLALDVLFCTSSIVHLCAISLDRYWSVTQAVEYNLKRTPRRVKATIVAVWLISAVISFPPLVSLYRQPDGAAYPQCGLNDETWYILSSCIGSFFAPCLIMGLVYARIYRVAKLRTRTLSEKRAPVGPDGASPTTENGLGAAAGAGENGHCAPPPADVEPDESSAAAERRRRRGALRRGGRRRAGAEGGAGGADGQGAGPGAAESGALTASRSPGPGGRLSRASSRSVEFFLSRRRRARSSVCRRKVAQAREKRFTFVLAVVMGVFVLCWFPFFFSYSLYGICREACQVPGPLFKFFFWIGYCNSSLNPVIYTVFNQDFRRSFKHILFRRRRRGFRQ

On to `C=CCn1c(Br)nc2c1c(=O)[nH]c(=O)n2C`, for which the cell count in experiment [1] is 372. Further, the inhibition is -4.7% (inactive) in experiment [1], -62% (inactive) in experiment [3], 15.8% (inactive) in experiment [7] and 9.88% (inactive) in experiment [8]. For the same compound, the inhibition of aggregation in experiment [2] was 8.4% (inactive). The nuclei count is 92.3% in experiment [2] and 116% in experiment [3]. Moreover, the fluorescence slope in experiment [4] is -0.373 (inactive). In experiment [5], the NADPH fluorescence slope is -3.1e-05 (inactive). Further, in experiment [6], the slope is 0.00545 (inactive).
For `C/C=C/COC(=O)c1[nH]c2c(c1C)C(=O)CC(c1ccc(N(C)C)cc1)C2` (stereo not drawn), in experiment [1], the cell count turned out to be 699. Further, the inhibition in experiment [1] is 1.8% (inactive); in experiment [3] it was -46.6% (inactive); in experiment [7], -29.1% (inactive); in experiment [8], -68.7% (inactive). For the same compound, the inhibition of aggregation in experiment [2] was 14.4% (inactive). Besides, the nuclei count was determined as 79.6% in experiment [2] and 115% in experiment [3]. Also, the fluorescence slope in experiment [4] was -0.543 (inactive). In addition, the NADPH fluorescence slope in experiment [5] was -2.2e-05 (inactive). The slope in experiment [6] is 0.00679 (inactive).
As for `C=CCn1c(=O)c(C(=O)Nc2ccccc2C(=O)OCC)c(O)c2ccccc21`, in experiment [1], the cell count is 495. Besides, the inhibition in experiment [1] was -5.5% (inactive); in experiment [3] it was -23.1% (inactive); in experiment [7] it was 16.9% (inactive); in experiment [8], 14.7% (inactive). Besides, the inhibition of aggregation in experiment [2] was -15.6% (inactive). In addition, the values for the nuclei count in experiment [2] and in experiment [3] were 120% and 122%, respectively. Also, in experiment [4], the fluorescence slope is -0.422 (inactive). Besides, in experiment [5], the NADPH fluorescence slope was -4.7e-05 (inactive). Moreover, the slope in experiment [6] is 0.00716 (inactive).
Turning to `CCc1nnc2sc(-c3cc(-c4ccccc4)nc4ccccc34)nn12`, the cell count in experiment [1] came out at 267. The inhibition in experiment [1] was 5.4% (inactive); in experiment [3], 3.3% (inactive); in experiment [7], 8.15% (inactive); in experiment [8], 26.8% (inactive). The inhibition of aggregation in experiment [2] is 7.4% (inactive). For the same compound, the nuclei count in experiment [2] was 87%; in experiment [3], 90.4%. The fluorescence slope in experiment [4] is -0.436 (inactive). For the same compound, the NADPH fluorescence slope in experiment [5] is 2.9e-06 (inactive). In experiment [6], the slope is 0.00312 (inactive).
For `COc1cc2cc(C(c3nnnn3C3CCCC3)N(C)C3CCCCC3)c(=O)[nH]c2cc1OC` (stereo not drawn), in experiment [1], the cell count came out at 537. The inhibition in experiment [1] was -13.2% (inactive); in experiment [3] it was -15.9% (inactive); in experiment [7] it was 12.4% (inactive); in experiment [8], 22% (inactive). In addition, the inhibition of aggregation in experiment [2] was -34.3% (inactive). The nuclei count in experiment [2] is 100%; in experiment [3], 108%. Besides, the fluorescence slope in experiment [4] was -0.465 (inactive). Further, the NADPH fluorescence slope in experiment [5] was -2e-05 (inactive). For the same compound, the slope in experiment [6] was 0.007 (inactive).
As for `CCCC(NC(=O)c1ccccc1)c1nc2ccccc2n1Cc1ccc(C(=O)OC)o1` (stereo not drawn), in experiment [1], the cell count is 722. Moreover, the inhibition in experiment [1] was 5.5% (inactive); in experiment [3] it was -91.8% (inactive); in experiment [7] it was 0.936% (inactive); in experiment [8], 16.6% (inactive). In experiment [2], the inhibition of aggregation was 7.1% (inactive). Moreover, the results for the nuclei count in experiment [2] and in experiment [3] were 105% and 119%, respectively. The fluorescence slope in experiment [4] is -0.372 (inactive). Also, the NADPH fluorescence slope in experiment [5] was -3.2e-06 (inactive). Besides, in experiment [6], the slope is 0.00315 (inactive).
On to `CCc1nc(N)c(C#N)c(-c2ccc(OC)c(OC)c2)c1C`, for which the cell count in experiment [1] amounted to 628. In addition, the inhibition in experiment [1] was -4.4% (inactive); in experiment [3], -37% (inactive); in experiment [7], 16.9% (inactive); in experiment [8], 21.8% (inactive). The inhibition of aggregation in experiment [2] is -13.8% (inactive). The nuclei count in experiment [2] stood at 98.5%; in experiment [3], 111%. The fluorescence slope in experiment [4] is -0.384 (inactive). Also, the NADPH fluorescence slope in experiment [5] was 1e-05 (inactive). For the same compound, the slope in experiment [6] was 0.00633 (inactive).
As to `O=C(Nc1ccc(N2CCOCC2)cc1)C1CC1`, in experiment [1], the cell count was found to be 344. For the same compound, the inhibition is 3.5% (inactive) in experiment [1], -16.5% (inactive) in experiment [3], 6.17% (inactive) in experiment [7] and -13.8% (inactive) in experiment [8]. The inhibition of aggregation in experiment [2] is 25% (inactive). Moreover, the nuclei count in experiment [2] was found to be 83.9%; in experiment [3] it was 121%. The fluorescence slope in experiment [4] is -0.39 (inactive). Moreover, the NADPH fluorescence slope in experiment [5] is -2.3e-05 (inactive). The slope in experiment [6] was 0.00566 (inactive).
Consider `COC(C)(C)c1cc(C(C)(C)C)nc(N)n1`, for which the cell count in experiment [1] stood at 433. Further, the inhibition in experiment [1] is 12% (inactive); in experiment [3], -28.8% (inactive); in experiment [7], 6.59% (inactive); in experiment [8], 24.6% (inactive). Moreover, the inhibition of aggregation in experiment [2] was 9.5% (inactive). For the same compound, the results for the nuclei count in experiment [2] and in experiment [3] were 103% and 129%, respectively. The fluorescence slope in experiment [4] was -0.385 (inactive). The NADPH fluorescence slope in experiment [5] is -7.8e-05 (inactive). For the same compound, the slope in experiment [6] was 0.00615 (inactive).
On to `CCOc1cc(-c2nc(-c3ccccc3OC)no2)cc(OCC)c1OCC`, for which the cell count in experiment [1] is 575. Besides, the inhibition was 7.7% (inactive) in experiment [1], -68.3% (inactive) in experiment [3], 11.5% (inactive) in experiment [7] and 12.6% (inactive) in experiment [8]. In experiment [2], the inhibition of aggregation was 0.8% (inactive). Also, the nuclei count in experiment [2] was found to be 98.3%; in experiment [3] it was 109%. The fluorescence slope in experiment [4] is -0.605 (inactive). In addition, in experiment [5], the NADPH fluorescence slope was -4.7e-05 (inactive). In addition, the slope in experiment [6] was 0.00447 (inactive).
Turning to `CCOC(=O)CSc1nc2cccnc2n1-c1ccc(F)cc1`, the cell count in experiment [1] is 328. In addition, the inhibition is -0.2% (inactive) in experiment [1], -26.8% (inactive) in experiment [3], -4.88% (inactive) in experiment [7] and 2.83% (inactive) in experiment [8]. Further, the inhibition of aggregation in experiment [2] is -28% (inactive). Further, the nuclei count in experiment [2] was 110%; in experiment [3], 111%. Moreover, the fluorescence slope in experiment [4] is -0.444 (inactive). In addition, in experiment [5], the NADPH fluorescence slope was -1.6e-05 (inactive). For the same compound, the slope in experiment [6] was 0.0064 (inactive).
With `c1ccc(CN2CCN(CCCNc3ccc4nnc(-c5ccccc5)n4n3)CC2)cc1`, in experiment [1], the cell count was determined as 485. Also, the inhibition was -5.5% (inactive) in experiment [1], -67.5% (inactive) in experiment [3], -3.46% (inactive) in experiment [7] and -17.8% (inactive) in experiment [8]. Also, the inhibition of aggregation in experiment [2] was 13.8% (inactive). Moreover, the nuclei count in experiment [2] came out at 10.8%; in experiment [3], 102%. Further, the fluorescence slope in experiment [4] was -0.63 (inactive). Further, the NADPH fluorescence slope in experiment [5] is -1.7e-05 (inactive). Moreover, the slope in experiment [6] was 0.00645 (inactive).
On to `COc1ccccc1NC(=O)C(C)NS(=O)(=O)c1ccc(F)cc1` (stereo not drawn), for which the cell count in experiment [1] came to 331. For the same compound, the inhibition in experiment [1] was 2.8% (inactive); in experiment [3], -22.4% (inactive); in experiment [7], 3.7% (inactive); in experiment [8], 46.5% (inactive). Moreover, in experiment [2], the inhibition of aggregation is -6.8% (inactive). Besides, the nuclei count in experiment [2] was found to be 108%; in experiment [3], 100%. Also, the fluorescence slope in experiment [4] is -0.476 (inactive). The NADPH fluorescence slope in experiment [5] is -3.4e-05 (inactive). The slope in experiment [6] is 0.00634 (inactive).

Source of the values: PubChem BioAssay.
